Measurements: publication PMC4336329 (PLoS ONE, 2015)
About 14,000 (4.5%) of roughly 310,000 compounds showed an effect of 50% or more. Effects have a minus sign here. The list comes from a sample in which strong results are over-represented; it also holds similar structures and randomly drawn compounds.

These molecules were tested against human ether-à-go-go-related gene (hERG) potassium channel (human, UniProt Q12809) (assay: primary screen, population patch clamp on CHO cells stably expressing hERG; higher = less effect of the substance).
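Note: peak tail current of the secondary pulse compared with the same well before compound.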

Chain of human ether-à-go-go-related gene (hERG) potassium channel (Q12809 whole entry, looked up): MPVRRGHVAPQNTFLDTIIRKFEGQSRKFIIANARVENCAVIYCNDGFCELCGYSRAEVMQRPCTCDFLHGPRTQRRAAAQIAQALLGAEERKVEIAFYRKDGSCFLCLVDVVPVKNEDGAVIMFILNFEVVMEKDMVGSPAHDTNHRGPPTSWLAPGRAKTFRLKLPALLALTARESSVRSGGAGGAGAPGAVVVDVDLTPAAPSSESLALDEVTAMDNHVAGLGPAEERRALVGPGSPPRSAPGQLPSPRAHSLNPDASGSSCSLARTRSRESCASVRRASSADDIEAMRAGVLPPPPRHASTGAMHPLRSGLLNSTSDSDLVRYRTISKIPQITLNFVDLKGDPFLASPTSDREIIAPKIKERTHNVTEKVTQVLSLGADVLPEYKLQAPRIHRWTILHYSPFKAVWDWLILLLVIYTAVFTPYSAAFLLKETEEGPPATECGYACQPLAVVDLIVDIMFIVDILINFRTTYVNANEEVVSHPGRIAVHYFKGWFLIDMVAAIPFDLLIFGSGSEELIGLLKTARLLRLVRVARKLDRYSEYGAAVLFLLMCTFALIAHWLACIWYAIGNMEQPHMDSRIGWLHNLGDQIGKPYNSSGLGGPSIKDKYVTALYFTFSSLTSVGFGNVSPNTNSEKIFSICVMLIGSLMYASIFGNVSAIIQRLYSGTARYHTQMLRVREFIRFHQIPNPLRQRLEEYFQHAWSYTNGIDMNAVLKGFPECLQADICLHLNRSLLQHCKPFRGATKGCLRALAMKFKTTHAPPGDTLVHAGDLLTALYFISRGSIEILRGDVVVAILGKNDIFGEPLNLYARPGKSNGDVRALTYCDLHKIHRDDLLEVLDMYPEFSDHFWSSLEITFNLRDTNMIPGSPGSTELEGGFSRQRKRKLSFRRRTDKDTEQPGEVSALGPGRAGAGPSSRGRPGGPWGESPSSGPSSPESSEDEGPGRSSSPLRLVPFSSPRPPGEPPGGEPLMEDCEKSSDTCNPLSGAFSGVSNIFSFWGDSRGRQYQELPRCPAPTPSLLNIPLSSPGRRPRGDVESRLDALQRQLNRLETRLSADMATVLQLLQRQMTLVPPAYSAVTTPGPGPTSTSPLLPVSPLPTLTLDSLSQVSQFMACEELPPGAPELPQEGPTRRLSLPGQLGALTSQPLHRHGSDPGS

In order of rising “hERG current change (%, negative = inhibition) at 10uM” value:
1. O=C(COc1ccc(Br)cc1CNC1CCCCC1)NCCc1ccccc1  -77%
2. Cl.O=C(COc1ccc(Br)cc1CNC1CCCC1)Nc1ccccc1  -73.1%
3. Cl.Fc1ccccc1COc1ccc(Br)cc1CNCC1CCCO1 (stereo not shown)  -68.3%
4. CCOc1cc(CNC2CCCC2)c(Cl)cc1OCC(=O)Nc1ccccc1  -67.8%
5. Cc1cccc(C)c1NC(=O)CSc1nnc(-c2ccco2)c(-c2ccco2)n1  -67.1%
6. Cc1cccc(NC(=O)CSc2nnc(-c3ccco3)c(-c3ccco3)n2)c1C  -66.4%
7. Cc1ccc(S(C)(=O)=O)cc1C(=O)Nc1cccc(S(=O)(=O)N2CCCCCC2)c1  -65.2%
8. CSc1ncccc1C(=O)Nc1cccc(S(=O)(=O)N2CCCCC2)c1  -64.3%
9. Cl.Fc1ccc(COc2ccc(Br)cc2CNCC2CCCO2)cc1 (stereo not shown)  -63.5%
10. CN(Cc1ccco1)S(=O)(=O)c1ccc(CN2C(=O)c3cccnc3C2=O)s1  -63.4%
11. COCCn1cnc2c1c(=O)n(CC(=O)OCC(=O)NCCCc1ccccc1)c(=O)n2Cc1ccccc1  -57.9%
12. Cc1ccccc1NC(=O)CSc1nnc(-c2ccco2)c(-c2ccco2)n1  -53.9%
13. COc1ccccc1NC(=O)COc1ccc(Br)cc1CNC1CCCC1  -53.2%
14. Brc1ccc(OCc2ccccc2)c(CNCC2CCCO2)c1.Cl (stereo not shown)  -50%
15. CCOc1ccc(C(=O)COC(=O)CN2C(=O)NC3(CCCCC3C)C2=O)cc1 (stereo not shown)  -42.7%
16. Cc1ccc(S(=O)(=O)N2CCOCC2)cc1C(=O)Nc1cccc(S(=O)(=O)N2CCCC2)c1  -38.3%
17. O=C(COc1ccc(Br)cc1CO)Nc1ccc(F)cc1  -32.8%
18. CCCNCc1cc(OCC)c(OCC(=O)Nc2ccccc2)cc1Br  -24.7%
19. Cc1cccc(NC(=O)CSc2nnc(CNC(=O)c3ccco3)n2C)c1C  -17.3%
20. CSc1ncccc1C(=O)Nc1ccc(S(=O)(=O)N2CCCC2)cc1  -16.6%
21. CCOc1cc(CNCC(C)C)c(Cl)cc1OCC(=O)Nc1ccccc1  -15.2%
22. COc1ccc(Br)cc1CN(C)CC(=O)NCCc1ccccc1.O=C(O)C(=O)O  -14.7%
23. COc1ccc(CN2C(=O)c3cccnc3C2=O)cc1S(=O)(=O)N(C)Cc1ccco1  -13.3%
24. Cc1[nH]n2c(=O)cc(C(C)C)nc2c1-c1ccccc1  -12.1%
25. O=C(COc1ccc(Br)cc1CO)Nc1ccccc1  -10.4%
26. CCOC(=O)C1CCN(C(=O)c2ccc(NC(=O)C3CCCO3)cc2)CC1 (stereo not shown)  -9.35%
27. CCOc1ncccc1C(=O)Nc1cccc(S(=O)(=O)N2CCCCC2)c1  -7.03%
28. O=C(CCl)N=c1sccn1Cc1ccccc1Cl  -5.61%
29. COc1ccc(OC2C(=O)N(Cc3ccc4c(c3)OCO4)C2c2sccc2C)cc1 (stereo not shown)  -5.31%
30. COc1ccccc1NC(=O)COc1ccc(Br)cc1CO  -4.58%
31. Cc1cccc(NC(=O)CSc2nnc(-c3ccco3)o2)c1C  -4.42%
32. CCN(CC(=O)Nc1cc(Cl)ccc1C)C(=O)COc1cccc2c1OC(C)(C)C2  -4.2%
33. Cc1cccc(C)c1NC(=O)CSc1nnc(-c2ccco2)n1N  -4.1%
34. Clc1ccc(CSc2ccc(-c3ccccn3)nn2)cc1  -2.04%
35. COc1cc(CNC2CCCC2)cc(Br)c1OCC(=O)Nc1ccccc1C  -1.01%
36. COc1cc(/C=C(\C#N)C(=O)NCc2cccs2)ccc1O  -0.725%
37. COc1cc(-c2noc(C)c2C(=O)NCCc2c[nH]c3ccccc23)cc(OC)c1OC  0.397%
38. Fc1ccc(NC(=S)NCCc2ccc(Cl)cc2)cc1  1.47%
39. CC(C)(C)c1ccc(C(=O)Oc2ccc3c(c2)OCC3=O)cc1  2.55%
40. CCOc1ccc2nc(NC(=O)CSc3nnc(-c4ccncc4)n3CC3CCCO3)sc2c1 (stereo not shown)  3.71%
41. Cc1ccccc1NC(=O)CSc1nnc(-c2ccco2)n1N  4.14%
42. COCCn1cnc2c1c(=O)n(CC(=O)OCC(=O)NCC(F)(F)F)c(=O)n2Cc1ccccc1  4.6%
43. Brc1cccc(CNCC2CCCO2)c1 (stereo not shown)  4.72%
44. Cc1cccc(C)c1NC(=O)CSc1nc(-c2ccco2)cc(C(F)(F)F)n1  4.77%
45. CC(=O)Nc1ccc(NC(=O)c2cc(S(=O)(=O)N3CCCCC3)ccc2C)cc1  5.45%
46. COc1ccc(Br)cc1CNCC1CCCO1 (stereo not shown)  5.7%
47. O=C(C1=C(O)C(=O)N(c2ncccn2)C1c1ccc(Cl)cc1)c1ccco1 (stereo not shown)  7.37%
48. CN(C)S(=O)(=O)c1ccc(NC(=O)CN2C(=O)NC3(CCCC3)C2=O)cc1  8.41%
49. COCCn1cnc2c1c(=O)n(CC(=O)NN)c(=O)n2Cc1ccccc1  8.95%
50. O=C(NCCc1ccccn1)C1CCCN(S(=O)(=O)Cc2ccccc2)C1 (stereo not shown)  9.26%
51. COc1ccc(NC(=O)CCS(=O)(=O)c2cc3c(cc2Cl)NC(=O)CO3)cc1OC  9.57%
52. Cc1ccccc1NC(=O)CSc1n[nH]c(-c2ccco2)n1  10.1%
53. CCOc1ccccc1CNCC1CCCO1.Cl (stereo not shown)  11.5%
54. O=C(COc1ccc(Br)cc1Br)NC1CCCC1  12.9%
55. O=C1c2cccnc2C(=O)N1Cc1ccc(S(=O)(=O)NCc2ccco2)s1  16.2%
56. COC(=O)c1cc(C(=O)CC(C)C)c[nH]1  16.7%
57. O=CNCC(=O)NC1CCCCCC1  20.5%
58. O=C(/C=C/c1ccccc1)NC(=S)NNC(=O)Cc1cccs1  22.5%
